In PubChem BioAssay:
Entries with a potency or affinity are not part of this list. Inconclusive results are not listed. Calls of active or inactive are those of the source.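 How the source made its calls: active means fitted half-maximal concentration for viability loss no higher than twice the top valid dose, in every repeat run; inconclusive means repeat runs disagree, flat partial loss, or poor curve fit; inactive means the rest.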

Assay: IOSE-T80 viability loss, PAX8-independent line – cell-based, cherry-pick, selectivity assay for PAX8 inhibitor project, dose response (AID 687032);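 further: cells exposed to compound for 96 h before reading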
Settings: CellTiterGlo ATP luminescence, 96 h; series mostly up to 35 µM

Structure (SMILES) | outcome
COc1ccc(S(=O)(=O)Nc2ccc3c(c2)CC(=O)N([C@@H](C)CO)C[C@@H](C)[C@H](CN(C)Cc2ccc(-c4ccccc4)cc2)O3)cc1 | inactive
C[C@H](O)C#Cc1cnc2c(c1)C(=O)N([C@H](C)CO)C[C@H](C)[C@H](CN(C)Cc1ccc(-c3ccccc3)cc1)O2 | inactive
O=C(c1ccc(F)cc1)N1C[C@@H]2N[C@H](C1)C2c1ccc(-c2ccc(F)cc2)cc1 (some centres undefined) | inactive
C[C@H](O)C#Cc1ccc2c(c1)O[C@H](CN(C)Cc1ccc(-c3ccccc3)cc1)[C@@H](C)CN([C@H](C)CO)S2(=O)=O | inactive
C[C@@H]1CN([C@H](C)CO)C(=O)Cc2cc(NS(=O)(=O)c3ccccc3)ccc2O[C@@H]1CN(C)S(=O)(=O)c1ccc(Cl)cc1 | inactive
C[C@@H]1CCCCO[C@H](CN(C)C)[C@H](C)CN([C@H](C)CO)C(=O)c2cc(NC(=O)Nc3cccc4ccccc34)ccc2O1 | inactive
C[C@@H]1CN([C@H](C)CO)C(=O)c2c(c3ccccc3n2C)-c2ccccc2CO[C@@H]1CN(C)C | inactive
COc1ccccc1S(=O)(=O)N(C)C[C@@H]1Oc2cc(C#CCC3CCCC3)ccc2S(=O)(=O)N([C@@H](C)CO)C[C@@H]1C | inactive
CCCN(C)C[C@H]1OCCCC[C@@H](C)Oc2ccc(NC(=O)c3ccccc3)cc2C(=O)N([C@H](C)CO)C[C@H]1C | inactive
C[C@@H]1CN([C@@H](C)CO)C(=O)Cc2cc(NC(=O)Nc3ccc(F)cc3)ccc2O[C@H]1CN(C)CC1CCCCC1 | inactive
O=C(Nc1cccc(F)c1)N[C@@H]1CC[C@@H](CCNS(=O)(=O)c2cccc(Cl)c2)O[C@@H]1CO | inactive
C[C@@H]1CN([C@@H](C)CO)C(=O)Cc2cc(N(C)C)ccc2O[C@H]1CN(C)Cc1ccc(Oc2ccccc2)cc1 | inactive
Cc1ccc(S(=O)(=O)Nc2ccc3c(c2)C(=O)N([C@@H](C)CO)C[C@@H](C)[C@@H](CN(C)Cc2ccc(C(F)(F)F)cc2)OCCCC[C@@H](C)O3)cc1 | inactive
Cc1cccc(-c2ccc([C@H]3[C@H](CO)N4CCCCN(S(=O)(=O)c5ccccc5C)C[C@@H]34)cc2)c1 | inactive
C[C@H]1CCCCO[C@@H](CN(C)C(=O)Nc2ccc(C(F)(F)F)cc2)[C@@H](C)CN([C@@H](C)CO)C(=O)c2cc(NS(=O)(=O)c3cn(C)cn3)ccc2O1 | inactive
C[C@@H]1CN([C@H](C)CO)C(=O)c2cc(NC(=O)Nc3ccccc3)ccc2O[C@@H](C)CCCCO[C@H]1CN(C)Cc1ccc(Cl)c(Cl)c1 | inactive
C[C@H]1CCCCO[C@@H](CN(C)C)[C@@H](C)CN([C@@H](C)CO)C(=O)c2cc(NC(=O)Nc3ccc(C(F)(F)F)cc3)ccc2O1 | inactive
C[C@H](CO)N1C[C@H](C)[C@@H](CN(C)Cc2ccc(-c3ccccc3)cc2)Oc2ccc(NC(=O)Cc3ccccc3)cc2CC1=O | inactive
C[C@H](CO)N1C[C@H](C)[C@H](CN(C)C(=O)NC2CCCCC2)Oc2cc(C#Cc3ccc(F)cc3)ccc2S1(=O)=O | inactive
O=C(Nc1ccc(C(F)(F)F)cc1)N1C[C@@H]2N[C@H](C1)C2c1ccc(-c2ccccc2)cc1 (some centres undefined) | inactive

Structure (SMILES) | outcome
C[C@@H]1CCCCO[C@H](CN(C)Cc2ccc(C(F)(F)F)cc2)[C@H](C)CN([C@@H](C)CO)C(=O)c2cc(NC(=O)Nc3ccc(F)cc3)ccc2O1 | inactive
Cc1ccc(S(=O)(=O)Nc2ccc3c(c2)C(=O)N([C@@H](C)CO)C[C@@H](C)[C@@H](CN(C)Cc2ccc(C(F)(F)F)cc2)OCCCC[C@H](C)O3)cc1 | inactive
C[C@H](CO)N1C[C@H](C)[C@H](CN(C)C(=O)NC2CCCCC2)OCCCC[C@H](C)Oc2ccc(NC(=O)Nc3ccc(C(F)(F)F)cc3)cc2C1=O | inactive
C[C@@H]1CN([C@@H](C)CO)S(=O)(=O)c2ccc(C#Cc3ccc(F)cc3)cc2O[C@H]1CN(C)C(=O)NC1CCCCC1 | inactive
C[C@@H]1CN([C@@H](C)CO)C(=O)Cc2cc(NC(=O)c3ccncc3)ccc2O[C@@H]1CN(C)Cc1ccc(-c2ccccc2)cc1 | inactive
Cc1ccc(S(=O)(=O)Nc2ccc3c(c2)C(=O)N([C@@H](C)CO)C[C@@H](C)[C@@H](CN(C)Cc2ccc(Cl)c(Cl)c2)OCCCC[C@@H](C)O3)cc1 | inactive
O=C(C[C@H]1CC[C@@H]2[C@H](COC[C@@H](O)CN2Cc2ccc(F)cc2)O1)NCc1ccccc1Cl | inactive
CCCC#Cc1ccc([C@@H]2[C@H]3CN(S(=O)(=O)c4ccccc4F)CCCCN3[C@H]2CO)cc1 | inactive
Cc1ccc(S(=O)(=O)N[C@@H]2C=C[C@@H](CC(=O)N3CCC(Cc4ccccc4)CC3)O[C@@H]2CO)cc1 | inactive
COc1cccc(S(=O)(=O)N(C)C[C@H]2OCc3ccccc3-c3c(n(C)c4ccccc34)C(=O)N([C@@H](C)CO)C[C@H]2C)c1 | inactive
C[C@@H]1CN([C@@H](C)CO)C(=O)c2ccccc2-c2ccccc2CO[C@@H]1CN(C)Cc1ccc2c(c1)OCCN2C | inactive
C[C@@H]1CCCCO[C@H](CN(C)Cc2ccccc2)[C@H](C)CN([C@H](C)CO)C(=O)c2cc(NC(=O)Nc3ccc(C(F)(F)F)cc3)ccc2O1 | inactive
O=C(C[C@H]1CC[C@H]2[C@@H](COC[C@@H](O)CN2Cc2ccc(F)cc2)O1)NCc1ccccc1Cl | inactive
C[C@@H]1CN([C@@H](C)CO)C(=O)Cc2cc(NC(=O)C3CC3)ccc2O[C@H]1CN(C)Cc1ccc(-c2ccccc2)cc1 | inactive
COc1ccc(S(=O)(=O)N2CCCCN3[C@H](C2)[C@@H](c2ccc(C#CC(C)C)cc2)[C@@H]3CO)cc1 | inactive
C[C@@H]1CCCCO[C@@H](CN(C)C(=O)Nc2ccccc2)[C@H](C)CN([C@H](C)CO)C(=O)c2cc(NC(=O)Nc3ccc(C(F)(F)F)cc3)ccc2O1 | inactive
C[C@@H]1CCCCO[C@H](CN(C)Cc2ccc(C(F)(F)F)cc2)[C@@H](C)CN([C@@H](C)CO)C(=O)c2cc(NS(=O)(=O)c3cccs3)ccc2O1 | inactive
COc1ccc(S(=O)(=O)Nc2ccc3c(c2)C(=O)N([C@@H](C)CO)C[C@H](C)[C@H](CN(C)Cc2ccc(C(F)(F)F)cc2)OCCCC[C@@H](C)O3)cc1 | inactive
C[C@@H]1CN([C@@H](C)CO)C(=O)Cc2cc(NS(=O)(=O)c3ccc(F)cc3)ccc2O[C@H]1CN(C)Cc1ccc(Oc2ccccc2)cc1 | inactive
